According to the supplement of paper PMC11732987, “Enantioselective OTUD7B fragment discovery through chemoproteomics screening and high-throughput optimisation” (Communications Chemistry, 2025):

Assays:
Assay in all cases: log2 ratio of Biotin-Ahx-Ub-VS probe labelling (fragment/DMSO); higher = less target engagement (more negative = stronger competition), active = hit call of the paper (q ≤ 0.05, log2 ratio ≤ -1)
Conditions in all cases: compound concentration: 200 uM; treatment time: 3 h
[1] = molecular target: T1, ALG13 (UniProt Q9NP73)
T1 sequence (whole entry): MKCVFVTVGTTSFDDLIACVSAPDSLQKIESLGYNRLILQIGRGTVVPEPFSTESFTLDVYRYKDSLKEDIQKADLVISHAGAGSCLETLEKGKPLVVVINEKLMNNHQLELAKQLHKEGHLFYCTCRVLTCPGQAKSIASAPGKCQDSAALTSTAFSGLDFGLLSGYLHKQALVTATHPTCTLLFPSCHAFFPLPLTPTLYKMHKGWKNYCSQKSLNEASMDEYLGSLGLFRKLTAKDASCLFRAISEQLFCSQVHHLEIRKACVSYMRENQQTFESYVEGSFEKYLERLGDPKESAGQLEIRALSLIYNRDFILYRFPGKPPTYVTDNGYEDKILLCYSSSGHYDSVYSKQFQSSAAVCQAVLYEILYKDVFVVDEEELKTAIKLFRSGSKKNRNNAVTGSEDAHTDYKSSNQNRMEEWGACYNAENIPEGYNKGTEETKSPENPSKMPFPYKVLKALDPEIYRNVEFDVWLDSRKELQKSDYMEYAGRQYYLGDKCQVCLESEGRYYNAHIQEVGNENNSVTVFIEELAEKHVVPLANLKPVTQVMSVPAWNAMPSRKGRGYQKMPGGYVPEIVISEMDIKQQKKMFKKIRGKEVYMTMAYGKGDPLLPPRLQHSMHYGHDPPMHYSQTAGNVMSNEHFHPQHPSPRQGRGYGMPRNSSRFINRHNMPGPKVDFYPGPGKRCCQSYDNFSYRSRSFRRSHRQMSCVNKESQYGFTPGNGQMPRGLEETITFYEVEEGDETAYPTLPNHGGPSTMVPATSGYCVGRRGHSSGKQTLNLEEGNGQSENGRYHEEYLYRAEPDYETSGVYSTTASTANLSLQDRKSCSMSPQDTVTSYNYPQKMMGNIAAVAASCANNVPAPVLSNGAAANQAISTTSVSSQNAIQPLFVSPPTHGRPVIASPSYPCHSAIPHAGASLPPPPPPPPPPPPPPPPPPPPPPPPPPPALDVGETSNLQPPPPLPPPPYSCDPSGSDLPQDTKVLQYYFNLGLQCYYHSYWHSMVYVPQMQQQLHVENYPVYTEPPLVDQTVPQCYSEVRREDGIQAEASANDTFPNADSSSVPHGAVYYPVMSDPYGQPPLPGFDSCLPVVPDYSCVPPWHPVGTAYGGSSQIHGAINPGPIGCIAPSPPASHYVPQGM
Outline: (§1)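 Labelling with Biotin-Ahx-Ub-VS (0.5 µM final, 1 h) followed a 3 h triplicate treatment of HEK293T lysate (495 µg per sample, Tris/CHAPS/IGEPAL buffer with protease inhibitors) with fragment at 200 µM or vehicle. Labelled DUBs were NeutrAvidin-enriched, digested with LysC and trypsin, and run by diaPASEF LC-MS/MS. The values, average log2 fragment/vehicle ratios by unpaired t-test, come from global-median-normalised Spectronaut label-free quantities. Proteins with ≥2 unique peptides were used.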

[2] = molecular target: ATXN3 (UniProt P54252)
ATXN3, sequence (P54252 whole entry): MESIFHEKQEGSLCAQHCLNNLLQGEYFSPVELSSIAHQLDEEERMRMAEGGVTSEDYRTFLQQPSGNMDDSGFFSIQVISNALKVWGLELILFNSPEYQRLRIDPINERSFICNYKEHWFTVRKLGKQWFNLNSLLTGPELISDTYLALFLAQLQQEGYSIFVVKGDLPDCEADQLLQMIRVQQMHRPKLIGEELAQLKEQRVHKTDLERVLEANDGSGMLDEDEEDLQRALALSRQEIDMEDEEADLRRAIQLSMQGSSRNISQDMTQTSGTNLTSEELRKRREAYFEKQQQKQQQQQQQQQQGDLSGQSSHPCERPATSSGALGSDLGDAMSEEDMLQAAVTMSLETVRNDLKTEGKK
Outline: as §1

[3] = molecular target: T2, BAP1 (UniProt Q92560)
T2 sequence (whole entry): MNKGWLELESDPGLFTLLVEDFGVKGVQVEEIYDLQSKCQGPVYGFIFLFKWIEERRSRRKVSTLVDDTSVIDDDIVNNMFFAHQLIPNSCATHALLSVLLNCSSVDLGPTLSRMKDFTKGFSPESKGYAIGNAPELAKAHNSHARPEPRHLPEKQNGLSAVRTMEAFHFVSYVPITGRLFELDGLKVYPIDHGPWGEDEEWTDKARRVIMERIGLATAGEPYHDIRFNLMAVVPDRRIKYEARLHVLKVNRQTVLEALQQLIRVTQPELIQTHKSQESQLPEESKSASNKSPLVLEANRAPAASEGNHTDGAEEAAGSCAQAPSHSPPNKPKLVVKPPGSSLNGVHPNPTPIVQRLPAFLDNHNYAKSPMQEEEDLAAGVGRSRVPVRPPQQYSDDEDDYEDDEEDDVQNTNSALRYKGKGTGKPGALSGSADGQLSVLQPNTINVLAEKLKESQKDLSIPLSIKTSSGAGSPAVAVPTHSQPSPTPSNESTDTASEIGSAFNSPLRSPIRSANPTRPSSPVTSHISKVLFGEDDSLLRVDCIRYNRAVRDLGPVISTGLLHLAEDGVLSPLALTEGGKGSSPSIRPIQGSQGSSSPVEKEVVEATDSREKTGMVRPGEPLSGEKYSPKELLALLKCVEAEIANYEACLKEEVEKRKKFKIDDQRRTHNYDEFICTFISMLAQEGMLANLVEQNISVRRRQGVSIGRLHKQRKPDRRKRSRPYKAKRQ
Outline: as §1

[4] = molecular target: EIF3F (UniProt O00303)
EIF3F, sequence (O00303 whole entry): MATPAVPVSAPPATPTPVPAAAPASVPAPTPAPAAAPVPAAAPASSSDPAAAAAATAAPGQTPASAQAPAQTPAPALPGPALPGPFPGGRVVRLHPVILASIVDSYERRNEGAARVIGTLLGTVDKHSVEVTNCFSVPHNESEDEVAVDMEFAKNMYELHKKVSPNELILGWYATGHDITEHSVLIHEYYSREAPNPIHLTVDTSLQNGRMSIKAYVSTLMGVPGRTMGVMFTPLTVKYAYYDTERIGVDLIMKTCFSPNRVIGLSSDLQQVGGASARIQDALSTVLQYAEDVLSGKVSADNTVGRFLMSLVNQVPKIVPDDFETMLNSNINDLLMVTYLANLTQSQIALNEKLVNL
Outline: as §1

[5] = molecular target: EIF3H (UniProt O15372)
EIF3H, sequence (O15372 whole entry): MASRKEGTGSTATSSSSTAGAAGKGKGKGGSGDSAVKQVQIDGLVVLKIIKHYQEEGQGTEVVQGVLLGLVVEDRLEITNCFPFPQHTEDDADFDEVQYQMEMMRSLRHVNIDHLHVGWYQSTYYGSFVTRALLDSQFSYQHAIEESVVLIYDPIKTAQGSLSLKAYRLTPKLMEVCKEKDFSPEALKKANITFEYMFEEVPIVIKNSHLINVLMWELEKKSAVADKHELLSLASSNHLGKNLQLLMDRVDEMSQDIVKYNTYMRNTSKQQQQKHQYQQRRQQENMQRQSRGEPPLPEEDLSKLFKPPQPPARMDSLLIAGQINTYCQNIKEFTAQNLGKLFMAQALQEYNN
Outline: as §1

[6] = molecular target: T3, FAM105A (UniProt Q9NUU6)
T3 sequence (whole entry): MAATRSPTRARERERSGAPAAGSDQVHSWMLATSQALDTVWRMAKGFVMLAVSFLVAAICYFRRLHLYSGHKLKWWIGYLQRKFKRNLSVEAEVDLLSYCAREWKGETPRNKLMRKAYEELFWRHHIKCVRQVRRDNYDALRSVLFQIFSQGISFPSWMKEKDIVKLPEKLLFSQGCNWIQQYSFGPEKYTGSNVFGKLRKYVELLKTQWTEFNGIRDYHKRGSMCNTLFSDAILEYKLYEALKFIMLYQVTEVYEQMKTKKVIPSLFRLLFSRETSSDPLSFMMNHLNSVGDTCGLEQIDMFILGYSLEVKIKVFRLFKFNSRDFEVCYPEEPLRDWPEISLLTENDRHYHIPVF
Outline: as §1

[7] = molecular target: OTUB1 (UniProt Q96FW1)
OTUB1, sequence (Q96FW1 whole entry): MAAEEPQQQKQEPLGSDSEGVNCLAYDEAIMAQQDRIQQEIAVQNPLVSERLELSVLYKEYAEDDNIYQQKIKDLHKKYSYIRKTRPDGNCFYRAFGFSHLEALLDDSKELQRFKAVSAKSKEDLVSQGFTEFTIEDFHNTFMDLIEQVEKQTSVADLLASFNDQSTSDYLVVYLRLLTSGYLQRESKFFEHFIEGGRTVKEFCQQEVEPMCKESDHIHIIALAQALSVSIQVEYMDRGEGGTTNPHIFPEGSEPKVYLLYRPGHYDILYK
Outline: as §1

[8] = molecular target: T4, OTUD4 (UniProt Q01804)
T4 sequence (whole entry): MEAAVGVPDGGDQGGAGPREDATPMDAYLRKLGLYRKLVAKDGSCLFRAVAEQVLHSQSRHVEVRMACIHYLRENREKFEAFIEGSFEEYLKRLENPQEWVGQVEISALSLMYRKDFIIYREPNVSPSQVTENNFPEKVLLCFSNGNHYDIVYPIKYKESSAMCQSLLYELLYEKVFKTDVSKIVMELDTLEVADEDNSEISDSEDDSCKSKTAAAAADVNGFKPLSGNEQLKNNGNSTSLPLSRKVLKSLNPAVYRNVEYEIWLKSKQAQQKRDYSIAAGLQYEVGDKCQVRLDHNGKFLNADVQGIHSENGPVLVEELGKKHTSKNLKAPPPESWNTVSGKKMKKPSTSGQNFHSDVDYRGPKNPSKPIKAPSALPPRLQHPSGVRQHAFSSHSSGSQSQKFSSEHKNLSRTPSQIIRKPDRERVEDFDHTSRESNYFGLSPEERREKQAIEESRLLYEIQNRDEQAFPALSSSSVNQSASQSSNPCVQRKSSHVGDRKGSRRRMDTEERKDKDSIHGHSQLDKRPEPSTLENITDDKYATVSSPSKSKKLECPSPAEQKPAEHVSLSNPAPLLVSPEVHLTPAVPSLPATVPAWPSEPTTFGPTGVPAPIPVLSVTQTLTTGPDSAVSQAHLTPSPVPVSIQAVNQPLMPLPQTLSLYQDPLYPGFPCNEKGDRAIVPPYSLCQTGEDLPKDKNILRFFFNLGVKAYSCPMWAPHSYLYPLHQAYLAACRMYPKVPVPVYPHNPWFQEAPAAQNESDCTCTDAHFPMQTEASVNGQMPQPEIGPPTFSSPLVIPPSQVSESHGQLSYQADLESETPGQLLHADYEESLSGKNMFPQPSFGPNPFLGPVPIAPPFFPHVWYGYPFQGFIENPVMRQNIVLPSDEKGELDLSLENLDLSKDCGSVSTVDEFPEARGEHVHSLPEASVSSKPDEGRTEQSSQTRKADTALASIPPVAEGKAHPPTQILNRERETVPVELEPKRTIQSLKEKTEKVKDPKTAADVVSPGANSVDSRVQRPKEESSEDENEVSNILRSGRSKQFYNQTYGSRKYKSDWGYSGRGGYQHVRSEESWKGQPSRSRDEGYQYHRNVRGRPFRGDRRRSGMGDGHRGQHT
Outline: as §1

[9] = molecular target: T5, OTUD5 (UniProt Q96G74)
T5 sequence (whole entry): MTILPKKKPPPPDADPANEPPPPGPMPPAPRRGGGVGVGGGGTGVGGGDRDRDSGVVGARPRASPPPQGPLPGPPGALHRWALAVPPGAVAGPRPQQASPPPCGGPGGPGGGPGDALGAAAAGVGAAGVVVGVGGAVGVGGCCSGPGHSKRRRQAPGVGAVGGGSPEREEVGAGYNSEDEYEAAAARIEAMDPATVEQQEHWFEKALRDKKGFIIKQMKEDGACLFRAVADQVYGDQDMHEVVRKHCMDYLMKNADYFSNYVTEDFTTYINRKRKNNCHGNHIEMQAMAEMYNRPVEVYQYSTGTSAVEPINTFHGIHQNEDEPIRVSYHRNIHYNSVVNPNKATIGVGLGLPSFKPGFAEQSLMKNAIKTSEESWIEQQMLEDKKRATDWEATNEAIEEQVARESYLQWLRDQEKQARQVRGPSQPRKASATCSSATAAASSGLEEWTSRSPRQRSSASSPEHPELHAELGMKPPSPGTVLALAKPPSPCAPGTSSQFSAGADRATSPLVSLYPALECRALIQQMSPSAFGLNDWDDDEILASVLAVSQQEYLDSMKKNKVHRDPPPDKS
Outline: as §1

Measured: log2 ratio of Biotin-Ahx-Ub-VS probe labelling

CCN(Cc1ccc(C#N)cc1F)C(=O)CCl
active: [2] -1.1
inactive: [1] 0.0792 | [3] -0.691 | [4] -0.201 | [5] 0.0146 | [6] 0.124 | [7] -0.377 | [8] -0.686 | [9] -0.653
